Source: PubChem BioAssay (National Center for Advancing Translational Sciences (NCATS))
A selection: hits, their analogues and other compounds. The true share with any hit is near 7.4%.
NPC1 promoter act: NPC1 promoter activation. Huh7 NPC1 promoter luciferase reporter, 24 h. Potency, µM (highest dose often 9.22 µM), hits mostly activators. actives 2.4% (n = 320,000). AID 485313; also: nearly all actives have a fitted effect of over 60% in size
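Cells: Huh7 expressing luciferase under the NPC1 promoter, 1500/well. Seeded 2 h, compound added, incubated 24 h at 37 °C. Luciferase reagent, 10 min ambient, then luminescence.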
KinaseGlo FLuc: blocks Kinase-Glo luciferase, a counter-screen artifact; Q27757; Potency, µM (titrated, usually from 38.3 µM), most hits filed as inhibitors; actives 0.28% (n = 200,000); Kinase-Glo luciferase, ATP luminescence, 8 min; also: nearly all actives have a fitted effect of over 60% in size
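Substrate mix (final 50 mM imidazole pH 7.2, 50 mM KCl, 7 mM MgCl2, 10 uM ATP, 0.01% Tween 20, 0.05% BSA) plus pin-tool compound, then Kinase-Glo detection mix; 8 min ambient, luminescence read.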
SMN2 splice enh: SMN2 splice variant enhancement; HEK293 SMN2-luciferase splicing reporter, luminescence, 30-36 h; Potency, µM (highest dose often 46.1 µM), hits mostly activators; actives 2.8% (n = 210,000); also: nearly all actives have a fitted effect of over 55% in size
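HEK293 cells carry an SMN2 […]–luciferase reporter in which exon 7 inclusion puts luciferase in frame. Cells were plated 10-12 h before compound addition, then incubated 30-36 h at 37C. ONE-Glo luminescence was read; sodium butyrate at 4.5 mM final served as control.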
FLuc counter: inhibits or activates purified firefly luciferase, miR-21 counter-screen | P08659 | purified FLuc, Km substrates, luminescence inhibition | Potency, µM (series often up to 57.5 µM), hits mostly inhibitors | actives 6.9% (n = 360,000) | AID 588342; also: nearly all actives have a fitted effect of over 55% in size
Target sequence (P08659 whole entry, looked up): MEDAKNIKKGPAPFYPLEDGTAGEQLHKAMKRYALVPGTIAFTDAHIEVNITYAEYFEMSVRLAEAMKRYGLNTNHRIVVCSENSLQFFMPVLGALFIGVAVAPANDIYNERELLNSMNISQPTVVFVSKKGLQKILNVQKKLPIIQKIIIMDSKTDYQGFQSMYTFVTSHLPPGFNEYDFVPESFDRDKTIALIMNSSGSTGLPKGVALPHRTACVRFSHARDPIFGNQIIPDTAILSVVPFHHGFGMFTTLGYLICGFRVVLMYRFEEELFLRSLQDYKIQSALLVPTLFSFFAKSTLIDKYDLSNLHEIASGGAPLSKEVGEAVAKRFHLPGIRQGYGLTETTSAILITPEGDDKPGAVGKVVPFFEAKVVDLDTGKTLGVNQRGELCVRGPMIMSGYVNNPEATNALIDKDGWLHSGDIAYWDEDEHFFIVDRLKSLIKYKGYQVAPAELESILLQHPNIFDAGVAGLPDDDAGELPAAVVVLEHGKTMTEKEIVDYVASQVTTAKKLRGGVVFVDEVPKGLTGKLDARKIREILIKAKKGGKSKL
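Purified P. pyralis luciferase, 10 nM final, with Km-level 10 uM D-luciferin and 10 uM ATP in 50 mM Tris acetate pH 7.5, 10 mM Mg acetate, 0.01% Tween-20, 0.05% BSA; 6-point qHTS titration about 60 µM downward; luminescence read.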
Rab9 promoter act: activators of Rab9 promoter. actives 2.8% (n = 320,000). Potency, µM (highest dose often 9.22 µM), most hits filed as activators. AID 485297. Huh7 Rab9 promoter-luciferase reporter, luminescence, 24 h; also: nearly all actives have a fitted effect of over 60% in size
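Rab9 promoter-driven luciferase in stably transfected Huh7 cells; 1500 cells/well rested 2 h, exposed to compound in DMSO for 24 h at 37 °C, 5% CO2. Luminescence read 10 min after adding luciferase reagent at ambient temperature.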
ELG1 genotoxic: genotoxicity induction in ELG1-luciferase HEK293T cells; HEK293T ELG1-luciferase reporter, luminescence, 16 h; actives 1.3% (n = 330,000); AID 504466; Potency, µM (doses to about 46 µM), actives largely listed as activators; also: nearly all actives have a fitted effect of over 60% in size
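Genotoxicity was scored as increased ELG1-luciferase reporter signal, measured by ONE-Glo luminescence (30 min, room temperature). Compound or vehicle exposure of the HEK293T reporter cells lasted 16 hr at 37°C.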
Hits are given with their value; . = inactive; ? = inconclusive; / = no result given; [ ] = another dose, or the depositor's remark. Calls follow the shape of the dose curve; as a rule, active = well fitted curve in the direction sought with a large enough effect; inconclusive = small, poorly fitted or top-dose-only effect, or another doubt; inactive = no such curve, though single readings can be large; an effect the other way counts as inactive or inconclusive.

SMILES	NPC1 promoter act	KinaseGlo FLuc	SMN2 splice enh	FLuc counter	Rab9 promoter act	ELG1 genotoxic
COc1ccc(NC(=O)C(=O)NCC(c2cccnc2)N2CCc3ccccc3C2)cc1 (configuration not stated)	/	/	/	0.38µM	/	/
FC(F)(F)c1ccccc1/C=N/N1CCN(Cc2ccccc2)CC1	.	.	.	19µM	.	.
O=C(CSc1ccc2nnc(CCNC(=O)c3ccccc3)n2n1)Nc1ccccc1	.	.	.	.	.	.
Cc1ccc(CONC(=O)c2ccc(C)cc2)cc1	?	/	/	13.5µM	?	?
O=C(NNc1c2ccccc2nc2ccccc12)c1ccccc1O	.	.	.	?	.	.
COc1cccc(-c2csc(NC(C)=O)n2)c1	4µM	.	28µM	15µM	4µM	10µM
CCCC(=O)c1ccc(N2CCCCCC2)c(F)c1	3.16µM	.	.	8.49µM	3.55µM	?
O=C(NCc1ccccc1)c1c2c(nc3ccccc13)C(=O)N(C1CCCCC1)C2	/	/	/	.	/	/
Cc1cc(Cl)cc2sc(NC(=O)c3ccco3)nc12	?	/	/	9.5µM	2.2µM	2.9µM
O=C(c1cc(COc2cccc(C(F)(F)F)c2)on1)N1C[C@@H]2CCC[C@H]1C2	.	/	/	24µM	?	?
CC(C)C(=O)Nc1nc(-c2ccc([N+](=O)[O-])cc2)cs1	.	.	.	?	.	.
CC(=O)c1c(C)[nH]c(-c2ccccc2)c1C	.	.	?	?	.	?
Nc1c(C(=O)N/N=C/c2ccc(Cl)cc2)cnn1-c1ccccc1	.	/	/	.	?	.
CC(=O)c1cccc(NC(=O)CSc2nc3c(=O)n(C)c(=O)n(C)c3n2C)c1	/	/	/	.	/	/
Cc1[nH]c2ccccc2c1/C=N/Nc1cccc(C(=O)O)c1	1.6µM	/	/	2.7µM	2µM	?
CC1(C)CCC2(C(=O)O)CC[C@]3(C)C(=CCC4[C@]5(C)CCC(O)C(C)(C)C5C(O)C[C@]43C)C2C1 (some centres not stated)	/	.	.	/	/	/
O=C(Cn1nnc2ccccc21)OCc1ccccc1	.	/	/	21µM	.	.
Cc1ccc2nc(SCC3CCCCO3)[nH]c2c1 (configuration not stated)	0.398µM	/	/	1.2µM	0.112µM	?
N#Cc1ccccc1NC(=O)c1ccc2c(Cl)c3c(nc2c1)CCCC3	?	.	10µM	3.8µM	3.5µM	.
COc1cccc(Nc2nc(-c3sc(C)nc3C)cs2)c1	.	/	/	19µM	.	.
COc1ccc(OC)c(N=CC2=C(O)CC(C)(C)CC2=O)c1	.	.	.	.	.	.
COc1cccc(-c2nnc(NC(=O)c3cccs3)s2)c1	?	.	18µM	2.4µM	?	?
Cc1nnc2n(c1=O)N=C(c1ccc(Cl)cc1)CS2	1µM	.	2µM	.	0.5µM	.
Cc1ccccc1NC(=O)Cn1c(=O)n(CCC(=O)NCc2ccc3c(c2)OCO3)c(=O)c2sccc21	/	/	.	.	/	/
Cc1cccc(NC(=O)CSc2nnc(N)s2)c1	/	/	?	.	/	/
SMILES	NPC1 promoter act	KinaseGlo FLuc	SMN2 splice enh	FLuc counter	Rab9 promoter act	ELG1 genotoxic
CC(=O)c1ccc(NC(=O)c2nc3ccccc3n(C)c2=O)cc1	/	/	/	4.8µM	/	/
Cc1c(C=O)c2cc(OCc3ccccc3)ccc2n1C	?	/	/	15.1µM	3.98µM	?
COc1ccc(NC(=O)Cn2c(C)cc3ccccc3c2=O)c(OC)c1	/	/	.	.	/	/
COc1cccc(CNC(=O)C(=O)NCC(c2ccco2)S(=O)(=O)c2cccs2)c1 (configuration not stated)	/	/	/	.	/	/
Cc1cc(C(=O)Nc2sc3c(c2C#N)CCC(C)C3)no1 (configuration not stated)	1.78µM	.	14.1µM	2.69µM	2µM	2.06µM
COC(=O)c1[nH]c2cc(OC)c(OC)cc2c1NC(=O)c1cccc(OC)c1	.	.	.	5.4µM	.	.
CCCN(Cc1ccc(C)cc1)C(=O)c1ccc(CNS(=O)(=O)c2ccc(C(C)=O)cc2)cc1	?	/	/	21µM	?	.
CC(C)(C)c1ccc(/C=C/C(=O)N2CCCCC2)cc1	3.98µM	.	12.6µM	6.75µM	1.58µM	?
Cc1ccc2[nH]c3c(=O)n(CC(=O)N4CCCC(C)C4)ncc3c2c1 (configuration not stated)	/	/	/	.	/	/
CCn1c(O)c(C=C2N=c3ccccc3=N2)sc1=S	.	.	.	.	.	.
C/C(=N\Nc1nc2ccccc2[nH]1)c1ccc(Cl)s1	?	.	.	11µM	.	.
CCSC1=NC2(CCN(C(=O)NC3CCCCC3)CC2)N=C1c1ccc(Cl)cc1	/	/	/	.	/	/
CCOC(=O)CN1C(=O)S/C(=C\c2ccc3c(c2)OCO3)C1=O	.	/	/	21µM	.	.
COc1cccc(/C=N/Nc2ccc([N+](=O)[O-])cc2)c1O	?	/	/	2.39µM	.	?
O=C(CSc1ncnc2ccccc12)Nc1ccc2c(c1)OCCO2	.	.	.	17µM	.	.
CCOc1ccc(C(c2c(O)cc(C)n(CCOC)c2=O)N2CCC(C)CC2)cc1 (configuration not stated)	/	/	/	.	/	/
CN(C)S(=O)(=O)c1cccc(NC(=O)c2cncc(Br)c2)c1	.	.	.	.	.	.
O=C1/C(=C\c2ccco2)SC(=S)N1Cc1ccccc1	.	.	.	.	.	.
COc1cccc(NC(=O)c2ccc(OC(F)(F)F)cc2)c1	4µM	/	/	2.4µM	1.8µM	?
CC1CCC(NC(=O)C(=O)Nc2ccc3c(c2)OCO3)CC1 (configuration not stated)	2µM	/	/	7.6µM	0.71µM	4.1µM
COc1ccccc1NC(=O)CCCC(=O)OCC(=O)c1ccc(F)cc1	.	/	/	.	.	.
CCOC(=O)c1c(C)[nH]c(C(=O)COC(=O)C2CC2)c1C	.	/	/	9.5µM	.	?
COc1ccc(-c2cn3cccnc3n2)cc1NC(=O)C(C)Oc1ccccc1 (configuration not stated)	.	/	/	26.9µM	.	.
O=C(Nc1ccc(F)c(Cl)c1)c1cc(S(=O)(=O)N2CCc3ccccc3C2)ccc1F	/	/	/	.	/	/
Cc1ccc(NC(=O)CSc2nnc(COc3ccc(Cl)cc3)o2)cc1	/	/	/	.	/	/
NNC(=O)CN1CCCc2ccccc21	.	.	.	12µM	.	?
Cc1c(C(=O)Nc2cccc(S(=O)(=O)N3CCOCC3)c2)oc2ccc(Br)cc12	/	/	/	/	/	.
O=C(c1cc(-c2ccccc2O)on1)N1CCc2ccccc2C1	.	.	.	?	.	.
COc1ccc(CNC(=O)Nc2ccc(OC)cc2)cc1	.	.	.	.	.	.
O=C(O)CNCCc1ccccc1	/	.[7.66 µM]	.[9.22 µM]	/	/	/
